From the supplement of paper PMC10849652 come the findings set out here.

Of roughly 8,800 targets only a part is listed; those with a hit were picked by preference. About 0.5% of all pairs of compound and target were hits. Values without a mark were called inactive.

What all share (experiment): log2 fold change, soluble protein after heating vs DMSO (PISA); higher = thermal stabilisation; K562 lysate, 10 uM; active = over 0.2 and 3.5 SD of the protein, either way, in both replicates (recomputed)
Compound in assay [1]: C1CCN(C1)C(=O)NC2=CC=CC(=C2)NC3=NC=C(C(=N3)NCCC4=CN=CN4)Br
The essentials: (§1)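 To prepare the extract, K562 pellets were dounce-homogenised in PBS pH 7.4 with 1 mM MgCl2, giving crude material at 1 mg/mL protein. This was treated with 10 μM compound for 30 min, then heated in aliquots for 3 min over 48°C-58°C before pooling and addition of NP-40 to 0.5% at 4°C. Centrifugation at 21,000xg for 90 min left soluble protein in the supernatant, which TMTpro 16plex LC-MS/MS quantified with equalised channel sums. Results are log-two fold changes in thermal stability compared with solvent controls, from duplicates.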

Compound in assay [2]: C1CN(CCC1(CC2=CC=C(C=C2)Cl)N)C3=NC=NC4=C3C=CN4
The essentials: as §1

Compound in assay [3]: CC1=C(C=C(C=C1)NC(=O)C2=CC(=CC=C2)C(C)(C)C#N)NC3=CC4=C(C=C3)N=CN(C4=O)C
The essentials: as §1

Compound in the next assay: C#Cc1cccc(Nc2ncnc3cc(OCCOC)c(OCCOC)cc23)c1 [erlotinib]
The essentials:
as §1

Compound in assay [4]: C/C(=N\NC(=O)C1=CC(=CC=C1)S(=O)(=O)N2CCOCC2)/C3=C(C=CC(=C3)Cl)O
The essentials: as §1

Compound in assay [5]: C1=CC(=CC=C1C2=NC3=C(N2)C=C(C=C3)C(=O)N)OC4=CC=C(C=C4)Cl
The essentials: as §1

Compound in assay [6]: C1=CC2=C(C=CC(=C2)/C=C\3/C(=O)NC(=NCC4=CC=CS4)S3)N=C1
The essentials:
as §1

Compound in assay [7]: C1=CC2=NC=CN=C2C=C1/C=C/3\C(=O)NC(=O)S3
The essentials: as §1

Compound in assay [8]: C1=CC=C(C=C1)C2=NC(=C(N2)C3=CC=NC=C3)C4=CC(=C(C=C4)Cl)O
The essentials: as §1

Compound in assay [9]: C1=CC=C2C(=C1)C3=NNC4=CC=CC(=C43)C2=O
The essentials: as §1

Compound in the next assay: C1COCCN1CCN2C3=CC=CC=C3N=C2NC(=O)C4=CC(=CC=C4)[N+](=O)[O-] [IRAK-1-4 Inhibitor I]
The essentials:
as §1

Compound in another assay: C=CC(=O)N1CCC[C@@H](n2nc(-c3ccc(Oc4ccccc4)cc3)c3c(N)ncnc32)C1 [ibrutinib]
The essentials:
as §1

Compound in assay [10]: CC(=O)c1cnc2ccc(-c3cc(Cl)c(O)c(Cl)c3)nc2c1N[C@H]1CC[C@H](CN(C)C)CC1
The essentials:
as §1

Compound in the next assay: CC(C)(C)Cn1c(N)nc2ccc(-c3[nH]c(C(C)(C)C)nc3-c3ccc(F)cc3)nc21 [ralimetinib]
The essentials:
as §1

Compound in assay [11]: CC(C)(O)CC(=O)NCCn1ccc2ncnc(Nc3ccc(Oc4cccc(C(F)(F)F)c4)c(Cl)c3)c21
The essentials:
as §1

Compound in assay [12]: CC(C)C1=C2N=C(C=C(N2N=C1)NCC3=CC=CC=C3)NCCCCCCN
The essentials:
as §1

Compound in assay [13]: CC1=C(C(CC(=O)N1)C2=CC=C(C=C2)C(F)(F)F)C(=O)NC3=C(C=C4C(=C3)C=NN4)F
The essentials:
as §1

Compound in assay [14]: CC1=C(C2=C(C=C1)C(=O)C3=CC=CC=C3N2CCCN)C
The essentials: as §1

Compound in assay [15]: CC1=C(C=C(C=C1)NC(=O)C2=CC(=CC=C2)N(C)C)NC(=O)C3=CC=C(C=C3)O
The essentials: as §1

Compound in assay [16]: CC1=CC=C(C=C1)SC2=C3C=C(SC3=CN=C2)C(=O)N
The essentials:
as §1

Chain of UniProt Q8TCY9 (Q8TCY9 whole entry, looked up): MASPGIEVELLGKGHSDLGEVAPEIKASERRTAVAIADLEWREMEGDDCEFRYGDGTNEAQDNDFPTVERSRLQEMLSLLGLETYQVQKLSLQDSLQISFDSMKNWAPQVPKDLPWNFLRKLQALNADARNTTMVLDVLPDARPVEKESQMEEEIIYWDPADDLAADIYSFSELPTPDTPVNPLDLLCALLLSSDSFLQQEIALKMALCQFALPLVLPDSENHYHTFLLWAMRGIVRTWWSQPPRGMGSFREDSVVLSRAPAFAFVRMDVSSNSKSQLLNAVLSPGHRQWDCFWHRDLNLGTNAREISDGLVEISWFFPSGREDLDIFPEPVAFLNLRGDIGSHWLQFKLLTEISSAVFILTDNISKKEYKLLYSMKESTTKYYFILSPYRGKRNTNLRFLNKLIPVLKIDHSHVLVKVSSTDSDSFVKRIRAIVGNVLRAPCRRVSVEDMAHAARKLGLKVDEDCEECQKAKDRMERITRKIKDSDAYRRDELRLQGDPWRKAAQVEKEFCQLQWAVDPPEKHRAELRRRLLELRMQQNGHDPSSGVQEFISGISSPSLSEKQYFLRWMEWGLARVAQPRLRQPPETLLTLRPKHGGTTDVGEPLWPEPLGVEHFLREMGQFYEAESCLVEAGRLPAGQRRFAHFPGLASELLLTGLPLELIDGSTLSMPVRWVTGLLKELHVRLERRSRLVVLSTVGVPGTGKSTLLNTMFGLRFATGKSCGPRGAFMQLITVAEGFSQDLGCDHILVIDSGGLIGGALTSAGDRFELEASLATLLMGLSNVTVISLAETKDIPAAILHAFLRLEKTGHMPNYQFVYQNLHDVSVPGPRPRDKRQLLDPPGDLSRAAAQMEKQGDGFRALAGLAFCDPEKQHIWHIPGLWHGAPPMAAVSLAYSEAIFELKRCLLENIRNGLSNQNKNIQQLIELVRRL
Chain of UniProt Q6EMK4 (Q6EMK4 whole entry, looked up): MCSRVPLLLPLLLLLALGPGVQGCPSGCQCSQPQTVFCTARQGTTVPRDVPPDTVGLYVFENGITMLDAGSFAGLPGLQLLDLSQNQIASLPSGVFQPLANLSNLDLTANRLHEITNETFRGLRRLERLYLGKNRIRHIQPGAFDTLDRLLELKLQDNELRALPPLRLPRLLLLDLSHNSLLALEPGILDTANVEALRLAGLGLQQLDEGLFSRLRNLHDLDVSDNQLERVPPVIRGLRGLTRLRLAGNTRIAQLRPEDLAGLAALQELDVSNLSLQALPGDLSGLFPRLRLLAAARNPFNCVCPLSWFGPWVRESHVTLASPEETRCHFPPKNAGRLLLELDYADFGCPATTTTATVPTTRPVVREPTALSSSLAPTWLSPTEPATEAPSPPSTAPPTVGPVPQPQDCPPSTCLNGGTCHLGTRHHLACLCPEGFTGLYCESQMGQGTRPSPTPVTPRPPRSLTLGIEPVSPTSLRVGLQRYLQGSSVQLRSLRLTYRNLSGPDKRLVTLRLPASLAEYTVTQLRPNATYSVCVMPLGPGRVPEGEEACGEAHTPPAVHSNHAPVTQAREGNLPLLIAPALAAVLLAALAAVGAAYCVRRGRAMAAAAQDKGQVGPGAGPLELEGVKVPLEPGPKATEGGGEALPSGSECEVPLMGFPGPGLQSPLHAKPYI
Chain of UniProt Q9NUA8 (Q9NUA8 whole entry, looked up): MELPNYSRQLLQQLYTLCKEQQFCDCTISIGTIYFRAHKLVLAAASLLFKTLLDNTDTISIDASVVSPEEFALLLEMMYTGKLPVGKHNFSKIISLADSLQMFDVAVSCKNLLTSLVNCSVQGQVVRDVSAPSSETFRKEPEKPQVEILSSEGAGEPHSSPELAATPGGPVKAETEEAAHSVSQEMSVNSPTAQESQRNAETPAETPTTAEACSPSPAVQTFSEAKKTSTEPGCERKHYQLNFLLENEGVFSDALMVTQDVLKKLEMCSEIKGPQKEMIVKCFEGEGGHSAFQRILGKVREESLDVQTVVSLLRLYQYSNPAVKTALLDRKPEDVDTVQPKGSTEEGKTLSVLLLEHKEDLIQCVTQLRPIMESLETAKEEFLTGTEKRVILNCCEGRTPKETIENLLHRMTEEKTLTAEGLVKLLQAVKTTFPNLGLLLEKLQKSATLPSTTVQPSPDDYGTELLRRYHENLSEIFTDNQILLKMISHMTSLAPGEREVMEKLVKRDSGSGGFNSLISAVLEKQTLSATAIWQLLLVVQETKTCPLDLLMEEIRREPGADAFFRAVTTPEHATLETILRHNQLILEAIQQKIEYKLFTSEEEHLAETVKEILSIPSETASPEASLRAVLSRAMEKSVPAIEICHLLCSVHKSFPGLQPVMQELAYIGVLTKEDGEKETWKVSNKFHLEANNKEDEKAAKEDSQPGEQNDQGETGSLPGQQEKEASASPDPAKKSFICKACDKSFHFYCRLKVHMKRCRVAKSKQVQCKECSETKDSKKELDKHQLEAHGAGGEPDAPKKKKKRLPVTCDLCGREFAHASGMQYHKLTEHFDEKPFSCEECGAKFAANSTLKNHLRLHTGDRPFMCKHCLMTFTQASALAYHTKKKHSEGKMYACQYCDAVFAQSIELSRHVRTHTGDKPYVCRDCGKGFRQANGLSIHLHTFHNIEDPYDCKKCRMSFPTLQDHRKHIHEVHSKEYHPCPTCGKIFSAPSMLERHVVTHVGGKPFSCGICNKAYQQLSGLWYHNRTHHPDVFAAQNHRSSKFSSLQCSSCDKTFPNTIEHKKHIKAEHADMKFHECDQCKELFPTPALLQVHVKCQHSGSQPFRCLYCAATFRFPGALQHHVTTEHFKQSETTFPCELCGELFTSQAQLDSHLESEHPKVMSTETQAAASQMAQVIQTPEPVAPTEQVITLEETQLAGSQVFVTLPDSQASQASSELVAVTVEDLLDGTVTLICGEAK
Chain of UniProt P40818 (P40818 whole entry, looked up): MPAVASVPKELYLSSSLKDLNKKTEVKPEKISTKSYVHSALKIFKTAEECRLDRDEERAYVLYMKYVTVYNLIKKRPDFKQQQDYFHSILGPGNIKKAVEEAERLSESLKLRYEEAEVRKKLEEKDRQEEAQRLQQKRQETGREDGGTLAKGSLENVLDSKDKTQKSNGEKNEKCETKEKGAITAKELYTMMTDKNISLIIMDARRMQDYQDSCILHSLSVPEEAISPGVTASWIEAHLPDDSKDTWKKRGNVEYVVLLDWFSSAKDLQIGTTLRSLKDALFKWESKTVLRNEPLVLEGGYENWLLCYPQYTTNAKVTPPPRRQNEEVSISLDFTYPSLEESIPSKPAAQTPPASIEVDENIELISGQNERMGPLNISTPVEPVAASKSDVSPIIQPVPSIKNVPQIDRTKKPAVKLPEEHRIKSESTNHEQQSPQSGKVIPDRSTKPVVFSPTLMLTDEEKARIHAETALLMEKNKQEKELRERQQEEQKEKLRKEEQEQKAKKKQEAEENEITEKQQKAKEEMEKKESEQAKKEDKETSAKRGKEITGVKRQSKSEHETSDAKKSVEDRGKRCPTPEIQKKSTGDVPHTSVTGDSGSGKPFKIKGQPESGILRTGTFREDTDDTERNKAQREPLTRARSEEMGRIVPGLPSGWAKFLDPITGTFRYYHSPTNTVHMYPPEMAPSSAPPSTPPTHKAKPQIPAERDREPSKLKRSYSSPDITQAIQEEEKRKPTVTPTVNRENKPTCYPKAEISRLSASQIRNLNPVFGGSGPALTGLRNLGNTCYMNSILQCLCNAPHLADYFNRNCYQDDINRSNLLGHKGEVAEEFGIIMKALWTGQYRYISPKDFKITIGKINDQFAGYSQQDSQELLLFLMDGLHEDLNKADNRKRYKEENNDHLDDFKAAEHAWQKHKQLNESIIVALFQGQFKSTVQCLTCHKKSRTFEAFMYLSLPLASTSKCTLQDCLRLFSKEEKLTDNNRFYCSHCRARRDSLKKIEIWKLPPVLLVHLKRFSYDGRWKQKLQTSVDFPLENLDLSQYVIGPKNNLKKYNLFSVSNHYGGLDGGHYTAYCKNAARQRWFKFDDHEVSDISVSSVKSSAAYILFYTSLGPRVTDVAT
Chain of UniProt Q9Y5A6 (Q9Y5A6 whole entry, looked up): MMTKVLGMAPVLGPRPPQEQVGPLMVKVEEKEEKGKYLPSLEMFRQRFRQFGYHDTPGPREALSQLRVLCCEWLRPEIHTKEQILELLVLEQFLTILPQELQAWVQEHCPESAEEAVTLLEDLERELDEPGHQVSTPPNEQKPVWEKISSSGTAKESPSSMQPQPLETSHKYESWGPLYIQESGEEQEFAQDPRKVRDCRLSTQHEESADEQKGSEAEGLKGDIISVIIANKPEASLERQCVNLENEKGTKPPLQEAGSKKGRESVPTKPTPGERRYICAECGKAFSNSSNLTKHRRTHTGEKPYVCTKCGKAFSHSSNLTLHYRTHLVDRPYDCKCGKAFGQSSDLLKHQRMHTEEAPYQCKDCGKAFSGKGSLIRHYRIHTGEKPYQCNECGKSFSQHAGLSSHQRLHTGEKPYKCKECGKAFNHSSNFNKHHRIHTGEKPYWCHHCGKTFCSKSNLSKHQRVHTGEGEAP
Chain of UniProt Q9Y2D9 (Q9Y2D9 whole entry, looked up): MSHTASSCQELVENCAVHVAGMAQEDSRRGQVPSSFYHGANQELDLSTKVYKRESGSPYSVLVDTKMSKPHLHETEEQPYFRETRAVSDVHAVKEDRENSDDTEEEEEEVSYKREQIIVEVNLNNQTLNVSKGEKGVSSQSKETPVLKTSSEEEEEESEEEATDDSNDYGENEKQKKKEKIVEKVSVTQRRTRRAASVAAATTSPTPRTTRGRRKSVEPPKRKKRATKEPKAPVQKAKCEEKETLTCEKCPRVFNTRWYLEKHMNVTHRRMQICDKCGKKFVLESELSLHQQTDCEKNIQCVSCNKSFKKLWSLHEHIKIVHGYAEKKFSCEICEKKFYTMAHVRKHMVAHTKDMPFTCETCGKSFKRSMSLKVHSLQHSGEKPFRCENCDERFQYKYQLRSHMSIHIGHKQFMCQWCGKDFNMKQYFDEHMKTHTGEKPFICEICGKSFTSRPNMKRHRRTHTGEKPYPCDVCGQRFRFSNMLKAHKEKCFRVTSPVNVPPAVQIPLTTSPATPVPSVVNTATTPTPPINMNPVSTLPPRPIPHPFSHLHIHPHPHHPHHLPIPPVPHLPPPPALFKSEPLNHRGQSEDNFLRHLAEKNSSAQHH

Take ZSCAN21 (UniProt Q9Y5A6): the log2 fold change in assay [1] is -0.022; in assay [2], 0.037.
As to ZNF652 (UniProt Q9Y2D9), in assay [3], the log2 fold change is 0.042.
Consider USP8 (UniProt P40818), for which the log2 fold change in the assay with erlotinib was -0.011; in [4], -0.034; in assay [5], 0.026; in assay [6] it was -0.004; in assay [7], -0.034; in [8], 0.014. The log2 fold change in assay [9] was -0.028; in [1] it was -0.014; in assay [2], 0.006; in the assay with IRAK-1-4 Inhibitor I, -0.019; with ibrutinib, 0.048; in assay [10] it was -0.009. Besides, the log2 fold change with ralimetinib was 0; in assay [11] it was -0.014; in [12], 0.015; in assay [13], 0.004; in assay [14], -0.007; in assay [3] it was -0.001. Further, the log2 fold change in [15] is 0.018; in assay [16], 0.009.
ZBTB40 (UniProt Q9NUA8): the log2 fold change with erlotinib is -0.044; in assay [4] it was -0.019; in assay [5] it was -0.014; in assay [6] it was -0.075; in assay [8] it was -0.045; in assay [9], -0.017. In addition, the log2 fold change with IRAK-1-4 Inhibitor I is -0.048; in assay [10], 0.035; with ralimetinib it was 0.096; in [11], -0.012; in assay [12], 0.057; in [13] it was 0.081. The log2 fold change in assay [14] was -0.042; in assay [3], 0.009; in assay [15], -0.007; in assay [16] it was -0.044.
For the target VASN (UniProt Q6EMK4), the log2 fold change with erlotinib was -0.644 (active); in assay [5] it was 0.071; in [8], -0.191; in assay [1] it was -0.277; in assay [2], -0.01; with IRAK-1-4 Inhibitor I, 0.222. In addition, the log2 fold change in the assay with ralimetinib was 0.332; in assay [11], 0.172; in [12], -0.004; in [14], -0.255; in assay [15], -0.295.
For URGCP (UniProt Q8TCY9), the log2 fold change in assay [4] was -0.024; in [6] it was -0.075; in [7], -0.01; in assay [8] it was -0.038; in [9], 0.051; with IRAK-1-4 Inhibitor I, 0.022. In addition, the log2 fold change with ibrutinib is 0.081; in the assay with ralimetinib it was -0.07; in [11] it was -0.515 (active); in assay [13], -0.05; in [14], 0.008; in [15], -0.042.
